“And” between values parts separate entries of the source, which are not always exact repeats. Equal values may be shown once. Screen size: about 5,500 compounds; about 2,000 (36%) were called active. About 18% were inconclusive and are not listed. No stated cut-off is given here; in the data, active means normalized growth mostly below about 0.91 (no sharp cut-off); inconclusive means no clear call, values can overlap the other calls; inactive means mostly above about 0.92. This is one part of the list.
Assay: chemical genetic growth profiling, strain panel (AID 1159580);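 further: tested at 20 µM; growth read once vehicle control cultures reached saturation at 30 °C; 1 = growth at the plate median or of vehicle wells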
Conditions: S. cerevisiae deletion strains, growth OD

Measured: normalized growth

COc1c2c(cc3occ(-c4ccc5c(c4)OCO5)c(=O)c13)OC(C)(C)C=C2
active: locus YDR392W, strain spt3, stronger effect = lower value 0.644 | locus YGL086W, strain mad1, stronger effect = lower value 0.889 | locus YHR142W, strain chs7, stronger effect = lower value 0.857 | locus YKR001C, strain vps1, stronger effect = lower value 0.895 | locus YNL071W, strain lat1, stronger effect = lower value 0.89 | locus YOR184W, strain ser1, stronger effect = lower value 0.795
inactive: locus YAL013W, strain DEP1, stronger effect = lower value 0.989 | locus YAL021C, strain ccr4, stronger effect = lower value 1 | locus YAL026C, strain drs2, stronger effect = lower value 0.975 | locus YAL030W, strain snc1, stronger effect = lower value 0.997 | locus YBL061C, strain skt5, stronger effect = lower value 0.969 | locus YBR009C, strain hhf1, stronger effect = lower value 0.966 | locus YBR021W, strain FUR4, stronger effect = lower value 0.973 | locus YBR023C, strain chs3, stronger effect = lower value 0.967 | locus YBR171W, strain sec66, stronger effect = lower value 0.988 | locus YBR229C, strain ROT2, stronger effect = lower value 0.987 | locus YBR231C, strain swc5, stronger effect = lower value 0.989 | locus YBR279W, strain paf1, stronger effect = lower value 1.03 | locus YCL011C, strain gbp2, stronger effect = lower value 0.985 | locus YCL016C, strain dcc1, stronger effect = lower value 0.994 | locus YCL029C, strain bik1, stronger effect = lower value 0.961 | locus YCL061C, strain MRC1, stronger effect = lower value 0.996 | locus YCL069W, strain vba3, stronger effect = lower value 1 | locus YCR088W, strain abp1, stronger effect = lower value 0.995 | locus YDL005C, strain med2, stronger effect = lower value 1 | locus YDL035C, strain GPR1, stronger effect = lower value 0.95 | locus YDL040C, strain nat1, stronger effect = lower value 1.01 | locus YDL074C, strain BRE1, stronger effect = lower value 0.901 | locus YDL101C, strain DUN1, stronger effect = lower value 0.98 | locus YDL185W, strain tfp1, stronger effect = lower value 0.943 | locus YDL192W, strain arf1, stronger effect = lower value 0.918 | locus YDR001C, strain nth1, stronger effect = lower value 0.994 | locus YDR069C, strain doa4, stronger effect = lower value 0.991 | locus YDR101C, strain arx1, stronger effect = lower value 0.925 | locus YDR137W, strain rgp1, stronger effect = lower value 0.964 | locus YDR159W, strain sac3, stronger effect = lower value 1.02 | locus YDR162C, strain NBP2, stronger effect = lower value 0.993 | locus YDR195W, strain ref2 1.11 | locus YDR297W, strain sur2, stronger effect = lower value 0.995 | locus YDR318W, strain mcm21, stronger effect = lower value 0.962 | locus YDR334W, strain swr1, stronger effect = lower value 1.01 | locus YDR335W, strain msn5, stronger effect = lower value 1.02 | locus YDR388W, stronger effect = lower value 0.973 | locus YDR502C, strain sam2, stronger effect = lower value 0.926 | locus YEL003W, strain gim4, stronger effect = lower value 1 | locus YEL037C, strain rad23, stronger effect = lower value 1 | locus YEL061C, strain CIN8 (second series), stronger effect = lower value 1.01 | locus YEL061C, strain CIN8, stronger effect = lower value 0.992 | locus YER015W, strain faa2, stronger effect = lower value 1 | locus YER016W, strain bim1, stronger effect = lower value 1 | locus YER110C, stronger effect = lower value 0.983 | locus YER111C, strain swi4, stronger effect = lower value 1.01 | locus YER155C, strain BEM2 (second series), stronger effect = lower value 0.936 | locus YER155C, strain BEM2, stronger effect = lower value 0.992 | locus YER167W, strain BCK2, stronger effect = lower value 0.984 | locus YFR010W, strain ubp6, stronger effect = lower value 0.989 | locus YGL078C, strain dbp3, stronger effect = lower value 0.929 | locus YGL167C, strain pmr1, stronger effect = lower value 1 | locus YGL173C, strain kem1, stronger effect = lower value 0.996 | locus YGL227W, strain vid30, stronger effect = lower value 1 | locus YGL240W, strain doc1, stronger effect = lower value 0.998 | locus YGL248W, strain PDE1, stronger effect = lower value 0.998 | locus YGL253W, strain hxk2, stronger effect = lower value 0.936 | locus YGR078C, strain PAC10, stronger effect = lower value 0.982 | locus YGR135W, strain pre9, stronger effect = lower value 0.98 | locus YGR252W, strain gcn5, stronger effect = lower value 0.983 | locus YHR013C, strain ard1, stronger effect = lower value 0.986 | locus YHR027C, strain rpn1, stronger effect = lower value 0.993 | locus YHR030C, strain SLT2, stronger effect = lower value 0.992 and 1.01 | locus YHR079C, strain IRE1 (second series), stronger effect = lower value 0.952 | locus YHR079C, strain IRE1, stronger effect = lower value 0.983 | locus YHR094C, strain hxt1, stronger effect = lower value 0.977 | locus YHR129C, strain ARP1, stronger effect = lower value 0.988 | locus YHR200W, strain rpn10, stronger effect = lower value 0.949 | locus YIL066C, strain RNR3, stronger effect = lower value 0.965 | locus YIL073C, strain SPO22, stronger effect = lower value 0.941 | locus YIL125W, strain kgd1, stronger effect = lower value 0.96 | locus YIR030C, strain dcg1, stronger effect = lower value 0.97 | locus YJL092W, strain hpr5, stronger effect = lower value 0.99 | locus YJL095W, strain BCK1 (second series), stronger effect = lower value 0.997 | locus YJL095W, strain BCK1, stronger effect = lower value 0.981 and 1.01 | locus YJL115W, strain asf1, stronger effect = lower value 1.02 | locus YJL129C, strain trk1, stronger effect = lower value 0.937 | locus YJL134W, strain LCB3, stronger effect = lower value 0.992 | locus YJL154C, strain vps35, stronger effect = lower value 1.02 | locus YJL164C, strain tpk1, stronger effect = lower value 0.981 | locus YJL166W, strain qcr8, stronger effect = lower value 0.973 | locus YJL168C, strain set2, stronger effect = lower value 0.972 | locus YJL187C, strain SWE1 (second series), stronger effect = lower value 0.975 | locus YJL187C, strain SWE1, stronger effect = lower value 1 | locus YJR043C, strain POL32, stronger effect = lower value 0.999 | locus YJR066W, strain TOR1, stronger effect = lower value 0.955 | locus YJR075W, strain HOC1, stronger effect = lower value 0.976 | locus YKL009W, strain mrt4, stronger effect = lower value 0.885 | locus YKL068W, stronger effect = lower value 0.959 | locus YKL085W, strain MDH1 (second series), stronger effect = lower value 0.965 | locus YKL085W, strain MDH1, stronger effect = lower value 0.965 | locus YKL160W, strain elf1, stronger effect = lower value 0.965 | locus YKL190W, strain CNB1, stronger effect = lower value 0.984 | locus YKR026C, strain gcn3, stronger effect = lower value 0.999 | locus YKR091W, strain srl3, stronger effect = lower value 1 | locus YLL001W, strain dnm1, stronger effect = lower value 0.989 | locus YLL026W, stronger effect = lower value 1 | locus YLL041C, strain sdh2, stronger effect = lower value 0.996 | locus YLR027C, strain aat2, stronger effect = lower value 0.971 | locus YLR039C, strain RIC1, stronger effect = lower value 0.939 | locus YLR058C, strain SHM2, stronger effect = lower value 1 | locus YLR102C, strain apc9, stronger effect = lower value 0.963 | locus YLR113W, strain HOG1, stronger effect = lower value 0.995 | locus YLR221C, strain rsa3, stronger effect = lower value 0.948 | locus YLR258W, strain gsy2, stronger effect = lower value 0.989 | locus YLR262C, strain YPT6 (second series), stronger effect = lower value 0.94 | locus YLR262C, strain YPT6, stronger effect = lower value 0.937 | locus YLR268W, strain sec22, stronger effect = lower value 0.905 | locus YLR320W, strain mms22, stronger effect = lower value 0.928 | locus YLR330W, strain CHS5, stronger effect = lower value 0.981 | locus YLR342W, strain FKS1 (second series), stronger effect = lower value 0.963 | locus YLR342W, strain FKS1, stronger effect = lower value 0.989 | locus YLR357W, strain rsc2, stronger effect = lower value 1.02 | locus YLR370C, strain arc18, stronger effect = lower value 1 | locus YLR371W, strain rom2, stronger effect = lower value 0.944 | locus YLR384C, strain iki3, stronger effect = lower value 1.01 | locus YLR418C, strain cdc73, stronger effect = lower value 0.87 | locus YML016C, strain PPZ1, stronger effect = lower value 1 | locus YML032C, strain rad52, stronger effect = lower value 0.999 | locus YML120C, strain ndi1, stronger effect = lower value 0.987 | locus YML124C, strain tub3, stronger effect = lower value 0.979 | locus YMR058W, strain fet3, stronger effect = lower value 0.987 | locus YMR078C, strain ctf18, stronger effect = lower value 0.986 | locus YMR125W, strain sto1, stronger effect = lower value 1.01 | locus YMR129W, stronger effect = lower value 1.01 | locus YMR205C, strain PFK2, stronger effect = lower value 0.946 | locus YMR223W, strain ubp8, stronger effect = lower value 0.97 | locus YMR231W, strain pep5, stronger effect = lower value 1.01 | locus YMR263W, strain SAP30, stronger effect = lower value 0.97 | locus YMR307W, strain GAS1, stronger effect = lower value 1.05 | locus YNL067W, strain RPL9B, stronger effect = lower value 0.986 | locus YNL128W, strain TEP1, stronger effect = lower value 0.943 | locus YNL153C, strain GIM3, stronger effect = lower value 0.993 | locus YNL183C, strain NPR1, stronger effect = lower value 0.933 | locus YNL209W, strain ssb2, stronger effect = lower value 1.02 | locus YNL233W, strain BNI4, stronger effect = lower value 0.954 | locus YNL248C, strain rpa49, stronger effect = lower value 0.963 | locus YNL250W, strain rad50, stronger effect = lower value 0.925 | locus YNL271C, strain bni1, stronger effect = lower value 0.98 | locus YNL298W, strain CLA4, stronger effect = lower value 0.962 | locus YNL307C, strain MCK1, stronger effect = lower value 0.952 | locus YNL322C, strain KRE1 (second series), stronger effect = lower value 1.02 | locus YNR049C, strain mso1, stronger effect = lower value 1 | locus YNR052C, strain pop2, stronger effect = lower value 0.99 | locus YOL012C, strain htz1 1.17 | locus YOL147C, strain pex11, stronger effect = lower value 0.949 | locus YOR001W, strain rrp6, stronger effect = lower value 0.957 | locus YOR061W, strain CKA2, stronger effect = lower value 0.997 | locus YOR069W, strain VPS5, stronger effect = lower value 0.991 | locus YOR070C, strain gyp1, stronger effect = lower value 0.992 | locus YOR080W, strain dia2, stronger effect = lower value 1.02 | locus YOR083W, strain WHI5, stronger effect = lower value 0.961 | locus YOR106W, strain vam3, stronger effect = lower value 0.975 | locus YOR136W, strain idh2, stronger effect = lower value 0.958 | locus YOR144C, strain elg1, stronger effect = lower value 0.984 | locus YOR231W, strain MKK1, stronger effect = lower value 1.02 | locus YOR265W, strain rbl2, stronger effect = lower value 0.999 | locus YOR270C, strain vph1, stronger effect = lower value 0.817 | locus YOR290C, strain snf2, stronger effect = lower value 0.91 | locus YOR316C, strain cot1, stronger effect = lower value 0.986 | locus YPL051W, strain arl3, stronger effect = lower value 0.973 | locus YPL055C, strain LGE1, stronger effect = lower value 0.926 | locus YPL078C, strain atp4, stronger effect = lower value 0.952 | locus YPL106C, strain sse1, stronger effect = lower value 1.02 | locus YPL240C, strain hsp82, stronger effect = lower value 0.997 | locus YPL256C, strain CLN2, stronger effect = lower value 0.997 | locus YPR119W, strain clb2, stronger effect = lower value 0.964 | locus YPR141C, strain kar3, stronger effect = lower value 0.979 | locus YPR163C, strain tif3, stronger effect = lower value 0.978 | locus YPR167C, strain met16, stronger effect = lower value 0.956 | strain wtn01, stronger effect = lower value 0.911
